Pf growth 48h – P. falciparum growth inhibition at 48 hours (one generation); actives 5.9% (n = 310,000); Potency, µM (series often up to 28.7 µM), for the others: at the highest dose activity change, negative = inhibition, hits mostly inhibitors; P. falciparum luciferase growth in erythrocytes, 48 h; note: % is set by controls: 0 for no effect and ±100 for the full control effect
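Luciferase-expressing P. falciparum in infected erythrocytes (2% hematocrit, 0.1% parasitemia final) in RPMI 1640/0.5% Albumax were exposed to compound for 48 hours at 37 C, 5% CO2; growth read as luminescence.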
Vaccinia Venus – vaccinia inhibition (Venus reporter). Vaccinia virus Venus reporter expression, fluorescence. Potency, µM (top dose mostly 36.5 µM), inactives show at the highest dose activity change, negative = inhibition, usual class: inhibitors. actives 0.46% (n = 330,000); calls by dose curve; tested in A549 cells; note: % is set by controls: 0 for no effect and ±100 for the full control effect; nearly all actives have a fitted effect of over 30% in size
Vaccinia mCherry – inhibitors of vaccinia virus infection (mCherry reporter signal); Vaccinia virus mCherry reporter infection, fluorescence; Potency, µM (series often up to 36.5 µM), for the others: at the highest dose activity change, negative = inhibition, usual class: inhibitors; actives 0.63% (n = 310,000); AID 720579; calls by dose curve; tested in A549 cells; note: % is set by controls: 0 for no effect and ±100 for the full control effect; nearly all actives have a fitted effect of over 35% in size
Pf growth 96h – inhibits malaria parasite growth, 96 h; P. falciparum luciferase reporter growth, 96 h; Potency, µM (highest dose often 28.7 µM), inactives show top-dose activity change, negative = inhibition, usual class: inhibitors; actives 6.9% (n = 320,000); AID 504834; note: % is set by controls: 0 for no effect and ±100 for the full control effect
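96 h incubation, 37 C, 5% CO2, of luciferase-reporter P. falciparum-infected RBCs (2% hematocrit, 0.05% parasitemia final) with test compounds; endpoint luminescence.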
NS1 function inh – influenza NS1 inhibition; Potency, µM (top dose mostly 46.1 µM), for the others: top-dose activity, positive = more growth; actives 0.4% (n = 270,000); calls by dose curve; note: actives are rising curves; nearly all actives have a fitted effect of over 50% in size
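Read-out: OD600 growth recovery of NS1-expressing budding yeast. Cells grown overnight at 30C in -URA glucose medium, washed, resuspended and diluted 1:100 in 2% galactose assay medium, pH 6.0. Same strain lacking NS1 served as positive control.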
HCV inh – HCV inhibition | AID 651820 | Potency, µM (titrated, usually from 41.8 µM), without a hit: at the highest dose activity change, negative = inhibition, usual class: inhibitors | actives 3.4% (n = 340,000) | Huh7.5.1 HCVcc-Cre infection, luciferase reporter, 44 h; note: % is set by controls: 0 for no effect and ±100 for the full control effect
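Whole-lifecycle infectious HCVcc-Cre system; cells 1,000/well, compound then virus (~0.5 moi) added 4 h after plating, 44 h culture. Luciferase read 15 sec following 15 min substrate incubation, room temp.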
An asterisk follows results filed as active; i = inactive; u = inconclusive; x = no result given; [ ] = another dose, or the depositor's remark. An excerpt weighted towards active compounds, which were near 11% of everything screened. Unless noted, calls come from the whole dose curve; as a rule, active = well fitted inhibition curve with a large enough effect; inconclusive = small, poorly fitted or top-dose-only effect, or another doubt; inactive = no such curve, though single readings can be large or run the other way. Potency is the fitted concentration of half-maximal effect.

SMILES | Pf growth 48h | Vaccinia Venus | Vaccinia mCherry | Pf growth 96h | NS1 function inh | HCV inh
O=C(CSCC(=O)N1CCN(c2ccccc2)CC1)Nc1nc(-c2ccc(Cl)s2)cs1 | u | u | u | u | 10.9% | 6.31µM*
CC(=O)OC(c1nc2ccccc2c(=O)n1C1CC2(OC1=O)c1ccccc1N1C(=O)C(C)(C)N(O)C12)C(C)C (stereo not given) | 2.08µM* | -7.6% | -13.1% | 10.4µM* | -8.1% | u
Cc1ccc(Cn2nnc3c(=O)[nH]c(C4CCCN(C(=O)Nc5ccc(F)cc5F)C4)nc32)cc1 (stereo not given) | u | -7.3% | -14.3% | u | u | 0.7%
CN(C)CCn1nnnc1SCC1=C(C(=O)O)N2C(=O)[C@@H](NC(=O)Cc3csc(N)n3)[C@H]2SC1 | 11.3% | -16.6% | -25.7% | 13.4% | x | u
C/C(CC(=O)Nc1ccc(Cl)c(C(F)(F)F)c1)=N\NC(=O)c1cnccn1 | u | -20.3% | u | -8.5% | 8.5% | u
Cc1ccn2c(=O)c(NC(=O)c3ccc4c(c3)OCO4)c(C)nc2c1 | x | -8.8% | 19.7% | x | x | x
COc1ccc(C2=CC(c3c(C)nn(-c4ccccc4)c3Cl)n3nnnc3N2)cc1OC (stereo not given) | 2.33µM* | u | x | u | 16.5% | 11.2µM*
Cc1cccc(Oc2sc(C(=O)c3ccccc3)c(N)c2C#N)c1 | -5.1% | u | x | -25.0% | -1.5% | 10µM*
O=C(CCC(=O)N(CC(=O)NC1CCCCC1)Cc1ccc(F)cc1)Nc1nccs1 | 1.2% | -13.5% | -6.6% | -15.2% | -3.5% | 1.3%
Clc1ccc(CSc2nnc(-c3ccccn3)n2Cc2ccco2)c(Cl)c1 | u | x | x | 14.7µM* | -33.4% | u
Cn1cc(S(=O)(=O)N2CCCC2)cc1C(=O)NCc1ccc(F)cc1 | 9.4% | -3.7% | -23.5% | 30.8% | 7.3% | -17.5%
C/C(=N\Nc1ccccn1)c1ccc(OC(F)F)cc1 | 5.4% | u | u | 57.5% | -0.4% | 8.91µM*
O=C(CSc1nnc(-c2ccc(Cl)cc2)o1)Nc1ccc(F)cc1 | x | 0.4% | -3.5% | x | x | x
O=C(Cc1ccc(S(=O)(=O)N2CCCCC2)s1)Nc1ccc(F)cc1F | -26.1% | -5.3% | -10.6% | 13.1µM* | 29.2% | u
COc1ccc(/C=C/c2cccc[n+]2C)c(O)c1 | u | x | x | 186.9% | -3.7% | 8.91µM*
Cc1ccc(C(=O)NNC(=O)CSc2nc(N)cc(N)n2)cc1 | 19.7% | -17.1% | -20.9% | 22.9% | 12.6% | 15.3%
CC1CCc2c(sc(NC(=O)CSc3ncn[nH]3)c2C#N)C1 (stereo not given) | -22.5% | x | x | -12.9% | -16.6% | 11.2µM*
CCN(CC)S(=O)(=O)c1cccc(C(=O)Nc2cccc(C)c2)c1 | x | x | x | 105.9% | 0.2% | u
Nc1nnc(CSCc2ccc(Cl)cc2)s1 | 2.9% | -14.5% | -2.6% | -10.1% | 1.6% | -3.7%
CCOC(=O)C1CCN(Cc2ccc(O)c3ncccc23)CC1 | 10.4µM* | x | x | 41.2% | -6.3% | 10µM*
CC1(C)CC2CC(C)(CN2c2ncnc3ccccc23)C1 (stereo not given) | u | u | -16.8% | u | -8.8% | 11.2µM*
CCCCOCCCNC(=O)c1cccc(OC)c1 | -4.9% | -21.5% | -20.3% | 24.5% | 5.5% | 40.1%
COc1ccccc1NC(=O)CSc1nnc(COc2ccc(Cl)cc2)n1Cc1ccco1 | u | x | x | -0.2% | -50.8% | 11.2µM*
CCC(=O)N/N=C/c1ccc(-c2ccc([N+](=O)[O-])cc2)o1 | -2.0% | -7.9% | u | 10.4µM* | -4.3% | -11.6%
CCN1C[C@@H]2[C@@H]3C(=O)N(Cc4ccccc4)C(=O)[C@@H]3[C@](C)(C(=O)OC)N2C1=NC1CCCCC1 | x | 3.3% | -22.4% | x | x | u
SMILES | Pf growth 48h | Vaccinia Venus | Vaccinia mCherry | Pf growth 96h | NS1 function inh | HCV inh
CC1(C)C=C(c2ccc(C(=O)O)s2)CC(C)(C)N1 | -2.0% | 0.4% | i | 73.8% | 11.4% | 6.5%
CCOC(=O)CCNC(=O)N1CCCC(N2CCN(c3ccc(OC)cc3)CC2)C1 (stereo not given) | -2.0% | -10.7% | -10.3% | 2.94µM* | 7.2% | -23.2%
CNc1ncnc(Sc2nc(N)nc3nc[nH]c23)c1[N+](=O)[O-] | x | u | 5.01µM* | x | 0.0% | u
O=C(c1cc(-c2ccc(Br)cc2)n[nH]1)N1CCN(C(=O)c2ccccc2Br)CC1 | 9.28µM* | x | x | -15.4% | 10.9% | u
C=CCn1c(COc2ccccc2F)nnc1SCC(=O)Nc1cc2oc3ccccc3c2cc1OC | 0.4% | u | x | 1.5%[5.75 µM] | 23.8% | 7.08µM*
CN(C)c1cc[n+](CC(=O)Nc2ccc(OC(F)F)cc2)cc1 | 2.33µM* | -24.6% | -13.6% | 0.465µM* | -1.3% | -7.8%
O=C(Nc1ccc(OCc2ccccc2)cc1)c1cccnc1 | x | -15.8% | i | -11.6% | -8.5% | -13.9%
c1ccc(-c2cc3c(N4CCN(c5ccccc5)CC4)ncnc3s2)cc1 | 29.9% | -3.6% | -14.4% | 4.7% | 16.1% | u
Cc1cc(OCC(O)CN2C(C)CCCC2C)ccc1C(C)C (stereo not given) | 9.28µM* | -20.7% | u | u | 6.7% | -22.6%
Clc1cccc(Cl)c1COc1ccncc1 | 14.8% | -6.8% | x | -0.6% | -7.8% | -3.5%
Cc1sc2ncn(CC(=O)N3CCC(C(N)=O)CC3)c(=O)c2c1S(=O)(=O)N1CC(C)CC(C)C1 (stereo not given) | u | 15.3% | -8.1% | -8.8% | 13.6% | -2.8%
CC(C)CC(C(=O)NC1CCCCC1)N(Cc1cccs1)C(=O)c1snc(C(N)=O)c1N (stereo not given) | u | x | x | u | x | 12.6µM*
CCOC(=O)C1=C(C)N=C2SCCC(=O)N2C1c1cccs1 (stereo not given) | 6.7% | 1.9% | x | -6.5% | -11.0% | 15.2%
COc1ccc(OC)c(-c2nc(C(=O)NCCCN3CCOCC3)cc3c2[nH]c2ccccc23)c1 | 2.33µM* | -1.8% | -10.3% | 2.94µM* | -20.5% | u
Cc1ccc(C)c(S(=O)(=O)N2CCCC2CNC(=O)C(=O)NCc2ccccn2)c1 (stereo not given) | 1.2% | -9.3% | -11.8% | -3.5% | x | 8.5%
O=C(Nc1ccc(Br)cc1)c1cccc(OC(=S)N2CCOCC2)c1 | 3.7% | -14.8% | i | -6.6% | 2.5% | 8.91µM*
CN(C(=O)COc1ccc2ccc(=O)oc2c1)C1CCS(=O)(=O)C1 (stereo not given) | -1.9% | x | x | u | -4.2% | 5.7%
Cc1cc2[nH]c(=O)c(=O)[nH]c2cc1S(=O)(=O)N1CCN(c2cccc(C)c2C)CC1 | u | 0.6% | 8.9% | 4.65µM* | 5.2% | 20.9%
CC(=O)c1c(C)[nH]c(C(=O)NCc2ccccc2F)c1C | 22.1% | 9.9% | -1.5% | 7.9% | 2.1% | u
CCc1nc2ccc(C(=O)NCc3cccs3)cn2c1N(CC)CCOC | x | -18.3% | 31.2% | x | x | x
CCN(CC)CCCN1C(=O)C(O)=C(C(=O)c2ccco2)C1c1ccc(OC(C)C)cc1 (stereo not given) | 39.9% | -4.6% | -12.5% | u | 5.3% | 26.3%
Cc1ccc(OCc2nc(C#N)c(NCc3ccc4c(c3)OCO4)o2)cc1 | -14.7% | -17.0% | -26.8% | 11.7% | -61.2% | u
